The values below come from PubChem BioAssay.

Assay [1] is described as follows: growth inhibition of DIPG glioma cells, dose response, cell-based, SU-DIPG-XIII, MIPE4.0, CellTiter-Glo, qHTS (AID 1347061; cut-off not given, nearly all actives have AC50 up to about 37 µM;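 note: cells exposed to compound for 48 hours before readout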). The conditions noted are these: SU-DIPG-XIII viability, CellTiter-Glo ATP luminescence. Background: In ATP-based viability assays light output follows the ATP content of the culture.
The nature of assay [2]: growth inhibition of DIPG glioma cells, dose response, cell-based, JHH-DIPG-1, MIPE4.0, CellTiter-Glo, qHTS (AID 1347062; cut-off not given, nearly all actives have AC50 up to about 27 µM;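 for AC50: cells exposed to compound for two days before readout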). The conditions noted are these: JHH-DIPG-1 viability, CellTiter-Glo ATP luminescence.
The nature of assay [3]: growth inhibition of DIPG glioma cells, dose response, cell-based, SU-DIPG-IV, MIPE4.0, CellTiter-Glo, qHTS (AID 1347063).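 Note: compound exposure lasted 48 hours before the viability readout.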 The conditions noted are these: SU-DIPG-IV viability, CellTiter-Glo ATP luminescence.
Assay [4] in a line: SU-DIPG-VI glioma cell viability, MIPE4.0 library, CellTiter-Glo luminescence, qHTS (AID 1347066).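 Note: cells exposed to compound for 48 hours before readout.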 The conditions noted are these: CellTiter-Glo ATP luminescence.
Assay [5] in a line: SU-DIPG-XXV glioma cell viability, MIPE5.0 library, qHTS (AID 1347068; cut-off not given, nearly all actives have IC50 up to about 30 µM;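 for IC50: cells exposed to compound for 48 hours before viability readout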). In general terms: qHTS replaces the single test concentration by a dilution series.
Assay [6] is described as follows: growth inhibition of DIPG glioma cells, dose response, cell-based, SU-DIPG-XIII, MIPE5.0, CellTiter-Glo, qHTS (AID 1347064; cut-off not given, nearly all actives have AC50 up to about 23 µM;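 note: cells exposed to compound for 48 hours before the viability read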). The conditions noted are these: SU-DIPG-XIII viability, CellTiter-Glo ATP luminescence.
A short description of assay [7]: LFS_MB_1R medulloblastoma cell growth inhibition, synergistic combos for chromothripsis tumors, cisplatin or BGB combos (AID 1671452; in the data active = inhibition above about 80%;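 note: cells exposed for 96 hours before readout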). The conditions noted are these: LFS_MB_1R medulloblastoma cells, stronger effect = higher value.
A short description of assay [8]: CRL2098 osteosarcoma cell growth inhibition, synergistic combos for chromothripsis tumors, BGB or cisplatin IC20 combos (AID 1671454; in the data active = inhibition above about 80%;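 note: cells exposed for 96 h before readout; 0% = vehicle DMSO and 100% = killing by high DMSO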). The conditions noted are these: CRL2098 osteosarcoma cells, drug combinations, stronger effect = higher value.
Assay [9] in a line: growth inhibition of BT084 medulloblastoma cells, cell-based, ICGC_MB145, cisplatin and BGB IC40 combos (AID 1671461; in the data active = inhibition above about 80%;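 note: cells exposed to drugs for 96 hours; 0% = vehicle DMSO and 100% = high DMSO full killing control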). The conditions noted are these: drug combinations, stronger effect = higher value.
A short description of assay [10]: growth inhibition of RCMB18 medulloblastoma cells, cell-based, cisplatin and BGB IC40 combos (AID 1671462; in the data active = inhibition above about 80%;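 note: cells exposed to compound for four days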). The conditions noted are these: stronger effect = higher value.
Assay [11] can be described thus: growth inhibition of CRL1545 osteosarcoma cells, cell-based, cisplatin and BGB IC20 combos (AID 1671464; in the data active = inhibition above about 80%;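 note: cells exposed to compound for 96 hours before readout; 0% = vehicle DMSO and 100% = high DMSO killing control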). The conditions noted are these: stronger effect = higher value.
Assay [12] in a line: polyglutamine-triggered caspase-3 activation inhibitors, cell-based (AID 1583). The conditions noted are these: polyglutamine-induced caspase-3 activation, cell assay; stronger effect = higher value;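 tested at 10 µM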.
A short description of assay [13]: suppressors of polyQ aggregation in yeast, 75Q-TubU reporter (AID 1593). The conditions noted are these: Yeast 75Q polyglutamine aggregation reporter.
Assay [14] can be described thus: rescue of polyQ-huntingtin neuronal dysfunction in worms, whole organism, C. elegans mechanosensory neurons, N-terminal huntingtin (AID 1599). The conditions noted are these: touch response, stronger effect = higher value.
The nature of assay [15]: inhibitors of mitochondrial cytochrome c release, biochemical, purified mitochondria (AID 1603).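 Note: mouse liver mitochondria challenged with calcium chloride; signal normalized to the plate average as 100%.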 The conditions noted are these: stronger effect = lower value.
A short description of assay [16]: inhibitors of polyQ protein aggregation (AID 1604). The conditions noted are these: polyglutamine-induced protein aggregation inhibition assay; stronger effect = higher value; tested at 2.5 µM.
A short description of assay [17]: enhancers of glutamate uptake in motor neurons, MN-1 cell line (AID 1612).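 Note: tested at 1 µM final; 0% = mean of DMSO vehicle wells on each plate; positive means more glutamate uptake than control and negative means less.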 The conditions noted are these: MN-1 motor neuron cells, stronger effect = higher value.
Assay [18] is described as follows: suppressors of polyglutamine aggregation in yeast, 75Q-TubH (AID 1616). The conditions noted are these: S. cerevisiae 75Q-TubH polyglutamine aggregation suppression; stronger effect = higher value.
The nature of assay [19]: circadian clock period modulators, cell-based, LOPAC library, luminescence reporter (AID 2774; call rule not given here;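 note: values are relative to mean of DMSO wells on each plate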). The conditions noted are these: circadian reporter cells, at 7 µM, actives lie on both sides.
The nature of assay [20]: reducers of polyQ inclusions in PC12 cells, cell-based, NGF-treated PC12, GFPQ80 (AID 1614).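 Note: lower means fewer inclusions and 0 means no inclusions at all.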 The conditions noted are these: PC12 NGF-treated GFP-polyQ80 inclusion reduction.
[21] abbreviates: measured here: combination with cisplatin, at 0.5 µM.

Each structure is given as a SMILES string. Where “and” joins values, the source holds several entries; their conditions need not be identical. Equal values may be shown once. Results filed as inconclusive are left out. For part of these data: Results with a measured potency or affinity are listed apart. Calls of active or inactive are those of the source. Unless noted, no cut-off is given here; in the data, nearly all actives have AC50 up to about 30 µM.

`CC(NCCc1ccc(O)cc1)C(O)c1ccc(O)cc1` (stereo unspecified): the compound was called inactive in assay [1], in [2], in assay [3], in assay [4] and in assay [5].

As to `CN1C(C(=O)Nc2ccccn2)=C(O)c2sc(Cl)cc2S1(=O)=O`, the outcome in [2], in [3], in [4] and in assay [5] was inactive.

In general, AC50 refers to the midpoint of the concentration-response curve, whichever way the signal moves. The term IC50 denotes the concentration that inhibits the measured activity by half. Turning to `COc1ccc2nc3cc(Cl)ccc3c(Nc3cc(CN4CCCC4)c(O)c(CN4CCCC4)c3)c2n1`, the result in assay [1] and in assay [4] was inactive. In addition, the values for the AC50 in assay [2] and in assay [6] were 20.9 µM (active) and 13.2 µM (active), respectively. Moreover, the IC50 in assay [5] is 10.5 µM (active).

In general, inhibition refers to the change of the read-out against control, counted positive when it falls. As to `CC[C@@]1(O)C(=O)OCc2c1cc1n(c2=O)Cc2cc3cc(O)ccc3nc2-1`, the AC50 in assay [2] is 1.87 µM (active); in [3], 0.0833 µM (active); in assay [6] it was 0.0661 µM (active). Moreover, in assay [4], the compound was classed as inactive. Besides, the inhibition in assay [7] (at 0.5 µM) was 67.2% (inactive) and 79% (inactive); in assay [7] (measured here: combination with BGB IC40, at 0.05 µM), -33.9% and 7.21%; in assay [7] (setting [21]), 83.2% and 73.4%; in assay [7] (measured here: combination with cisplatin, at 5 µM), 84.4% and 82.5%; in assay [8] (at 0.5 µM), 58.1% (inactive) and 64.8% (inactive); in [8] (measured here: combination with BGB at IC20, at 0.5 µM), 81.9% and 74.5%. The inhibition was 44.1% and 55.5% in assay [8] (measured here: combination with cisplatin at IC20, at 0.5 µM); 13.5% (inactive) and 7.41% (inactive) in assay [9] (at 0.5 µM); 46.9% and 55.3% in [9] (cisplatin combination, at 0.5 µM); 28% and 7.98% in assay [9] (cisplatin combination, at 5 µM); -21.8% and -8.97% in assay [9] (measured here: BGB IC40 combination 0.05 uM, at 0.05 µM); 42.3% and 44.7% in [9] (single agent, at 5 µM). The inhibition in [10] (at 0.5 µM) was 36.1% (inactive) and 38.1% (inactive); in [10] (cisplatin combo, at 5 µM), 72.4% and 72.1%; in assay [10] (measured here: BGB IC40 combination, at 0.05 µM), -15.2% and -13.6%; in assay [10] (setting [21]), 47.7% and 55.8%; in assay [10] (single agent, at 5 µM), 59.8% and 73%; in assay [11] (at 0.5 µM), 81.7% (active) and 82.4% (active). Besides, the inhibition in [11] (measured here: with BGB IC20 combination, at 0.5 µM) is 95.3% and 93.8%; in assay [11] (measured here: with cisplatin IC20 combination, at 0.5 µM), 74.8% and 76.7%; in [11] (single agent, at 0.05 µM), 4.98% and 48.5%; in [11] (single agent, at 5 µM), 99.8% and 99.9%.

For `C[C@H]1COC2=C1C(=O)C(=O)c1c2ccc2c1CCCC2(C)C`, the outcome in assay [1], in [4] and in assay [5] was inactive. The AC50 in assay [3] was 13.2 µM (active); in assay [6], 18.6 µM (active).

As to `OC(c1cc(C(F)(F)F)nc2c(C(F)(F)F)cccc12)C1CCCCN1` (stereo unspecified), the inhibition in assay [12] came out at 50.1%. The same compound registered a score in assay [13] of 1.42. Besides, the rescue above control in [14] stood at 0. Besides, the cytochrome c release ratio in assay [15] was 2.44. Besides, the inhibition of aggregation in assay [16] is -19.6%. For the same compound, in assay [17], the glutamate uptake change is -3.13%. The same compound yielded an aggregation suppression score in assay [18] of 1.65. Moreover, the AC50 in assay [3] was 26.4 µM (active).

In the case of `N=C(N)SCCN`, in assay [19], the period change was -0.04 h (inactive).

Turning to `CCC(NC(C)C)C(O)c1ccc(O)c(O)c1` (stereo unspecified), the period change in [19] is 0.18 h (inactive).

For the compound `CCCCC[C@H](CC(=O)NO)C(=O)N[C@H](C(=O)N1CCC[C@H]1CO)C(C)C`, the inhibition in assay [12] was -22.9%. Also, in [13], the score was 1.1. This compound returned a rescue above control in assay [14] of 7.47. The cytochrome c release ratio in assay [15] was determined as 0.78. Further, in assay [16], the inhibition of aggregation was 14.3%. Moreover, the glutamate uptake change in assay [17] amounted to 9.77%. The compound further showed an inclusion score in [20] of 2. In assay [18], this compound registered an aggregation suppression score of 1.26. In [19], the period change was -0.03 h (inactive).

As for `CC(=O)c1ccc(S(=O)(=O)NC(=O)NC2CCCCC2)cc1`, the period change in assay [19] was -0.09 h (inactive).

With `CC(C)Cc1ccc([C@H](C)C(=O)O)cc1`, the period change in [19] is -0.055 h (inactive).
